BAZ2B inh – qHTS Assay for Inhibitors of BAZ2B; AlphaScreen BAZ2B-H3K14Ac peptide displacement; Potency, µM (highest dose often 114 µM), actives largely listed as inhibitors; 360,000 compounds, 4.4% hits; AID 504333, 2011; also: nearly all actives have a fitted effect of over 60% in size
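Protein-peptide AlphaScreen: BAZ2B 50 nM, b-H3K14Ac 50 nM, 1x PBS pH 7.4 + 0.01% Tween-20. Preincubation 30 min RT; cpd 30 min RT (top 110 uM); beads 20 min RT, light-protected.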
GCN5L2 inh – qHTS Assay for Inhibitors of GCN5L2; 390,000 compounds, 0.21% hits; GCN5L2 HAT assay, ThioGlo1 CoA-SH fluorescence; Potency, µM (titrated, usually from 58.9 µM), usual class: inhibitors; Histone acetyltransferase KAT2A (Homo sapiens), Q92830
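qHTS, 1536-well. 20nM enzyme, pH 7.5 HEPES/EDTA/Tween-20 buffer; 15 min compound preinc., RT. Start: 75uM H3(1-25), 70uM AcCoA, 50uM ThioGlo1. Read Ex340/Em540 at t=0 (autofluorescence flag) and t=20 min.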
HP1b binding inh – HTS for Inhibitors of HP1-beta Chromodomain Interactions with Methylated Histone Tails | Chromobox protein homolog 1 (Homo sapiens), P83916 | AlphaScreen HP1-beta / biotin-H3K9me3 peptide binding | Potency, µM (top dose mostly 114 µM), most hits filed as inhibitors | 390,000 compounds, 0.56% hits; also: nearly all actives have a fitted effect of over 70% in size
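HP1-beta protein (50 nM final) preincubated 30 min at room temperature with biotinylated H3(1-18)K9me3 peptide (50 nM) in PBS pH 7.4, 0.01% Tween-20, then compound added for 30 min. AlphaScreen streptavidin donor/nickel chelate acceptor beads (10 ug/mL final), 30 min dark, luminescence read.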
JMJD2A Tudor – qHTS Assay for Inhibitors of JMJD2A-Tudor Domain | Lysine-specific demethylase 4A (Homo sapiens), O75164 | AlphaScreen JMJD2A-Tudor / H3K4me3 peptide binding | Potency, µM (top dose mostly 114 µM), actives largely listed as inhibitors | 390,000 compounds, 4.4% hits; also: nearly all actives have a fitted effect of over 50% in size
Target sequence (O75164 whole entry, looked up, the tested form may be a part): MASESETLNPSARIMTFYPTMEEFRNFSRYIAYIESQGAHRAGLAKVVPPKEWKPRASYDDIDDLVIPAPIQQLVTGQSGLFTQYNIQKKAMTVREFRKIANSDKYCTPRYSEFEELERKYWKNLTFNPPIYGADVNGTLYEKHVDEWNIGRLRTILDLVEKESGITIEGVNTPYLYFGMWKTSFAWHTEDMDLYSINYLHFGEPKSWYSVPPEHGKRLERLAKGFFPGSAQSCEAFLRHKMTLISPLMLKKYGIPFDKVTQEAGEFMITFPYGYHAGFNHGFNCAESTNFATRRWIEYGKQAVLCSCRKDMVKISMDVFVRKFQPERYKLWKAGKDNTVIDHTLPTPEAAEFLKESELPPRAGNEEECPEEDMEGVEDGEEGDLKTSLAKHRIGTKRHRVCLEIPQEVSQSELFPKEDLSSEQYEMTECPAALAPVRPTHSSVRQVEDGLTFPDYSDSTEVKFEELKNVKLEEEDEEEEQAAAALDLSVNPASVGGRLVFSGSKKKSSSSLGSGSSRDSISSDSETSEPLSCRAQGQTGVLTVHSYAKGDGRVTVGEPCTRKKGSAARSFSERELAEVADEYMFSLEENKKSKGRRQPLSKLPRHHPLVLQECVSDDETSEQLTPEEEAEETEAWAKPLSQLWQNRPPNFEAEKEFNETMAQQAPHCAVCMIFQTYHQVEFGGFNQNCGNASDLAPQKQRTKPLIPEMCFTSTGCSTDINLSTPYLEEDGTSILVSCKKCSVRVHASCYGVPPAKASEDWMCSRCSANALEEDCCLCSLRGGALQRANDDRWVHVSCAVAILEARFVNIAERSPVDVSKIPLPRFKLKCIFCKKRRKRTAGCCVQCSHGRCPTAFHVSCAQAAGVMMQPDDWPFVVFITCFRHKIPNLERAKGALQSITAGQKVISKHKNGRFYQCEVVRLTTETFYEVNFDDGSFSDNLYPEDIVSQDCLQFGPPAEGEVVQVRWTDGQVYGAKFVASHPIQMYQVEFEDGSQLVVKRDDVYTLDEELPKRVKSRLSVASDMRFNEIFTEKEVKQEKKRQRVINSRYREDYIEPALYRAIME
PLK1 PBD inh – qHTS for Inhibitors of PLK1-PDB (polo-like kinase 1 - polo-box domain): Primary Screen | Serine/threonine-protein kinase PLK1 (Homo sapiens), P53350 | Plk1 PBD binding of FITC phosphopeptide, fluorescence polarization | Potency, µM, hits mostly inhibitors | 360,000 compounds, 2.8% hits | AID 720504, 2013; also: series mostly up to about 57 µM; nearly all actives have a fitted effect of over 65% in size
PI5P4Ka inh – qHTS for Inhibitors of phosphatidylinositol 5-phosphate 4-kinase (PI5P4K); Phosphatidylinositol 5-phosphate 4-kinase type-2 alpha (Homo sapiens), P48426; AID 652105, 2013; PI5P4Kalpha enzyme, ADP-Glo luminescence, 60 min; active compounds read low; 330,000 compounds, 1.2% hits; max response, %; active = max response of -50% or lower; inconclusive = between -30% and -50%; inactive = -30% or higher; also: value at the top dose of about 77 µM
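Human PI5P4Kalpha with substrate in 0.038 M HEPES pH 7.4, 0.28 mM EGTA, 0.1% CHAPS, 5% DMSO; reaction started with 5 microM ATP (final), 60 min at room temperature. ADP formed read by ADP-Glo luminescence.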
A number is an active result; 0 = inactive; ? = inconclusive; - = not tested or not shown; ! = a repeat was not active; [ ] = dose if it differs, or a comment. The list is not random: actives were taken first. Their share in the collection is about 7%. Unless noted, calls follow the shape of the dose curve; as a rule, active = well fitted curve in the direction sought with a large enough effect; inconclusive = small, poorly fitted or top-dose-only effect, or another doubt; inactive = no such curve, though single readings can be large; an effect the other way counts as inactive or inconclusive.

SMILES | BAZ2B inh | GCN5L2 inh | HP1b binding inh | JMJD2A Tudor | PLK1 PBD inh | PI5P4Ka inh
N#CC1(c2ccccc2)CCC(=O)N1Cc1ccccc1 (stereo not drawn) | 0 | 0 | 0 | 0 | 0 | 0
Cc1cc(C(=O)COC(=O)c2ccco2)c(C)n1Cc1ccco1 | - | 0 | ? | ? | 0 | -55
COc1cccc(/C=C2\SC(=S)N(NS(=O)(=O)c3ccccc3)C2=O)c1OC | 0 | 0 | 0 | ? | ? | -60
COc1cccc(C(c2sc3nc(-c4ccco4)nn3c2O)N2CCCC2)c1 (stereo not drawn) | 0 | 0 | 0 | 0 | - | -
CC(=O)Nc1cccc(S(=O)(=O)N2CCN(S(=O)(=O)c3ccc4c(c3)OCCO4)CC2)c1 | - | - | - | 0 | - | -
CSc1ccc(/C=C/C(=O)N2CCN(c3ccccn3)CC2)cc1 | 0 | ? | 0 | 0 | 0 | 0
COc1nc(C)nc2c1sc1nc3c(cc12)COC(C)(C)C3 | 0 | 0 | 0 | 0[11.4 µM] | 27µM | 0
O=C(CNS(=O)(=O)c1ccccc1)OCC(=O)c1ccccc1Cl | 0 | 0 | 0 | 0 | 0 | 0
CCN1C(=O)N[C@@H](CCc2ccccc2)[C@H](C(C)=O)[C@H]1C | - | - | 0 | 0 | 0 | 0
Cc1ccc(N2CC(C)Cn3c2nc2c3c(=O)[nH]c(=O)n2C)cc1C (stereo not drawn) | 0 | 0 | 0 | 0 | 0 | 0
CCCCCCCCCCCCCCCC[n+]1cccc2ccccc21 | 50.1µM | 0 | 0 | ? | ? | -59.1
N#C/C(=C\c1cccc(Cl)c1)C(=O)c1ccccc1 | 0 | 0 | 0 | 0 | 0.844µM | 0
COc1ccccc1NC(=O)CCC(=O)c1ccc(-c2ccccc2)cc1 | 0 | 0 | 0 | 25.1µM | 29.9µM | 0
CCN(C(=S)Nc1cccnc1)c1ccccc1 | 0 | 0 | 0 | 0 | 0 | 0
O=C(N1CCc2cc(S(=O)(=O)NC[C@H]3O[C@@H](n4ccc(=O)[nH]c4=O)[C@H](O)[C@@H]3O)ccc2C1)C(F)(F)F | - | - | 0 | 0 | ? | 0
Cc1ccc(CCN2CC(C(=O)NCCCN3CCC(C)CC3)CC2=O)cc1 (stereo not drawn) | 0 | 0 | 0 | ? | 27µM | 0
COCCCNC(=O)C[C@@H]1C[C@@]2(C(=O)OC)CCCCC=C2N(Cc2ccc(Cl)cc2Cl)C1=O | - | - | - | - | 0 | 0
O=C(N/N=C/c1ccc(O)c2ncccc12)c1cccc(Br)c1 | 8.9µM | 0 | 0 | 22µM | 0 | ?
CCN(CC)C(=O)c1csc([C@@H]2O[C@H](CO)[C@H](O)[C@H](O)[C@H]2O)n1 | - | - | - | - | 0 | 0
Cc1oc2ccc(O)cc2c1C(=O)c1ccc([N+](=O)[O-])cc1 | ? | 0 | 0 | ? | 0 | 0
COC(=O)C=CC(=NNc1ccccc1)c1ccccc1 | - | - | 0 | 0 | 0 | 0
CC(Oc1ccc(Cl)cc1Cl)C(=O)NCCCn1ccnc1 (stereo not drawn) | 0 | 0 | 0 | 0[11.4 µM] | 23.8µM | 0
CO/N=C/C(=N\Nc1ccc(OC)cc1)C(=O)c1ccc(F)cc1 | 0 | 0 | 0 | 0[11.4 µM] | 24µM | 0
Cc1ccc(-c2nnc3ccc(SC(C)C(=O)O)nn23)cc1 (stereo not drawn) | 0 | ? | ? | 39.8µM | ? | ?
Cc1cc(C)nc(-n2nc(C)c3c(=O)[nH]c(C(F)(F)F)nc32)n1 | 0 | 0 | 0 | 79.4µM | 0 | 0
SMILES | BAZ2B inh | GCN5L2 inh | HP1b binding inh | JMJD2A Tudor | PLK1 PBD inh | PI5P4Ka inh
O=C(Nc1ccc(F)cc1)c1ccc2ncsc2c1 | 0 | 0 | 0 | 0 | 0 | 0
O=C(CCNC(=O)C1CCN(S(=O)(=O)c2ccccc2)CC1)NCc1ccc(Cl)c(Cl)c1 | 0 | ? | 0 | 0 | 0 | 0
COc1ccc(NC(=O)COc2ccc(-c3nn(C)c(=O)c4ccccc34)cc2)cc1 | 0 | 0 | 0 | 45µM! | 24µM | 0
CC1CCCC(C)N1C(=O)CSc1nnc(-c2ccco2)n1C (stereo not drawn) | 0 | 0 | 0 | 0 | 0 | 0
Cc1cc(C)c2oc(C(=O)Nc3ccc(S(=O)(=O)N4CCCCC4)cc3)cc(=O)c2c1 | 0 | 0 | 0 | 0 | - | -
NC(=O)c1cc2ccc(O)cc2oc1=NCc1ccccc1 | 0 | 0 | 0 | 0 | 12µM | -
O=C(N1CCOCCOc2ccccc2OCCOCC1)C(F)(F)F | 0 | 0 | 0 | 0 | 0 | 0
Cc1cc(=O)oc2c(CN3CC(C)OC(C)C3)c(O)c(Cl)cc12 (stereo not drawn) | ? | 0 | ? | 79µM | ? | ?
CC1=C(C(=O)Nc2ccccc2)C(c2ccc(C)o2)n2c(s/c(=C\c3ccco3)c2=O)=N1 (stereo not drawn) | 50µM | 0 | 0 | 0 | 0 | 0
CC(NS(=O)(=O)c1ccc2c(c1)C(=O)c1cc(S(=O)(=O)NC(C)C(=O)O)ccc1-2)C(=O)O (stereo not drawn) | 0 | 0 | ? | 10µM | 0 | 0
S=c1[nH]nc(-c2ccccc2)n1/N=C/c1cccs1 | 0 | 0 | 0 | 18µM | 0 | -
O=C1C(O)=C(O)C(=O)c2ccccc21 | - | - | ? | 56µM | 0 | 0
O=C(O)c1ccccc1NCCO | - | 0 | 0 | 0 | 0 | 0
O=C(Nc1cccc(Br)c1)c1ccn[nH]1 | 0 | 0 | 0 | 0 | 0 | 0
COc1ccc(NC(C)C(=O)N/N=C/c2ccccc2OCc2cccc(Br)c2)cc1 (stereo not drawn) | 10µM | 0 | ? | 11.2µM | 0 | 0
COc1ccc(S(=O)(=O)N2CCCCCC2)cc1C(=O)N1CCN(C(C)=O)CC1 | - | - | - | - | 0 | 0
Cc1ccc([C@H]2C(C(=O)O)=C[C@@H](CC3CCCC3)N2S(=O)(=O)c2ccc(C)cc2)cc1 | - | 0 | 0 | 0 | 0 | 0
C=CC[C@H](CC(=O)OC(C)(C)C)C(=O)OC[C@@H]1CCCN1C(=O)[C@@H](CC=C)CC(=O)N[C@H](CO)Cc1ccccc1 | - | 0 | 0 | 0 | 0 | 0
COc1ccc(NC2=C(NCCO)C(=O)c3ccccc3C2=O)cc1 | 22µM | 0 | 16µM | ? | 0 | 0
O=c1[nH]c2ccccc2c(O)c1-c1ccccc1[N+](=O)[O-] | 0 | 0 | 0 | 0[11.4 µM] | 24µM | 0
CSc1nc(=S)cc(C)[nH]1 | 0 | ? | ? | 25µM | 15µM | ?
CC1=NN(c2ccccc2)C(=O)/C1=C\c1c(C)[nH]n(-c2ccccc2)c1=O | 0 | 0 | 0 | ? | 0 | -
Nc1cccc(S(=O)(=O)N2CCOCC2)c1 | - | - | 0 | 0 | - | -
C/C(=N\NC(=O)c1ccc(Cl)cc1)c1ccccn1 | 7.9µM | ? | 0 | 25µM | 0 | 0
